Test systems include NCI-H23 lung; NCI-H226 lung; NCI-H322M lung; HOP-62 NSCLC; NCI-H460 lung; HOP-92 NSCLC; NCI-H522 lung; A549/ATCC NSCLC; 786-0 renal; COLO 205 colon.
Holding throughout (test): NCI-60 one-dose screen, 48 h (100 = growth as untreated, 0 = no growth, -100 = all killed)
Settings in all cases: 10 µM unless noted

Consider 15 compounds from PubChem BioAssay (NCI).

SMILES strings stand for the structures. This is part of a sample that, as a whole, favours compounds with a hit. Of some 83,000 tested, about 20% had one in any assay.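 How to read the values: 0–100, growth inhibition (40 = 60% inhibited); 0, no net growth; -100 to 0, cell death (-40 = 40% of starting cells died; -100 = all dead).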 The source made the active and inactive calls. How the source made its calls: active means growth percent below 10; inactive means the rest.

As for `CC/C(Cc1ccccc1)=C(\c1ccc(OCCCN(C)C)cc1)c1ccc(OC(=O)NCc2ccccc2)cc1`, the growth is 92.9% (inactive) in the experiment on NCI-H23 lung; 86.4% (inactive) in the experiment with NCI-H226 lung; 87.2% (inactive) in the experiment with NCI-H322M lung; 85.7% (inactive) in the experiment on HOP-62 NSCLC; 7.02% (active) with NCI-H460 lung; 38.6% (inactive) in the experiment with HOP-92 NSCLC. Moreover, the growth in the experiment on NCI-H522 lung was 95.5% (inactive); in the experiment on A549/ATCC NSCLC, 61.9% (inactive); with 786-0 renal, 62% (inactive); with COLO 205 colon it was 4.67% (active).

As to `CCN1C(=O)N(CC)C2Nn3c(s/c(=C\c4ccccc4Br)c3=O)=NC21` (configuration not stated), the growth was 25.6% (inactive) in the experiment with NCI-H23 lung; 57.5% (inactive) in the experiment on NCI-H226 lung; 46.7% (inactive) in the experiment on NCI-H322M lung; 37% (inactive) with HOP-62 NSCLC; 4.16% (active) in the experiment on NCI-H460 lung; 42.9% (inactive) in the experiment with HOP-92 NSCLC. Further, the growth in the experiment on NCI-H522 lung was -12.8% (active); in the experiment with A549/ATCC NSCLC, 12.7% (inactive); in the experiment with 786-0 renal it was 25.3% (inactive); with COLO 205 colon, 14.4% (inactive).

In the case of `CCN1C(=O)N(CC)C2C1NN=c1s/c(=C3\C(=O)N(CCC(C)C)c4ccccc43)c(=O)n12` (configuration not stated), the growth in the experiment on NCI-H23 lung was 30.8% (inactive); in the experiment on NCI-H226 lung, 56.3% (inactive); in the experiment on NCI-H322M lung it was 52.1% (inactive); in the experiment on HOP-62 NSCLC, 38.9% (inactive); with NCI-H460 lung, 5.57% (active); with HOP-92 NSCLC, 40.4% (inactive). In addition, the growth in the experiment on NCI-H522 lung was 1.9% (active); with A549/ATCC NSCLC, 14.2% (inactive); in the experiment with 786-0 renal, 29.1% (inactive); in the experiment on COLO 205 colon it was 12.3% (inactive).

Turning to `Cc1ccc(-c2nc(-c3cn(C)c4ncccc34)cs2)cc1`, the growth in the experiment on NCI-H23 lung is -7.81% [100 µM] (active); in the experiment on NCI-H226 lung, -35.3% [100 µM] (active); in the experiment on NCI-H322M lung, -32% [100 µM] (active); in the experiment on HOP-62 NSCLC, -63.3% [100 µM] (active); with NCI-H460 lung, -48.5% [100 µM] (active); with HOP-92 NSCLC, -47.2% [100 µM] (active). For the same compound, the growth is 6.25% [100 µM] (active) in the experiment with NCI-H522 lung, 7.36% [100 µM] (active) in the experiment on A549/ATCC NSCLC, -52.8% [100 µM] (active) in the experiment on 786-0 renal and -60.5% [100 µM] (active) in the experiment with COLO 205 colon.

Turning to `COc1ccc(/C=C(/C(=O)n2cnnn2)c2cc(OC)c(OC)c(OC)c2)cc1`, the growth in the experiment on NCI-H23 lung is 41.8% (inactive); in the experiment with NCI-H226 lung it was 40.7% (inactive); in the experiment with NCI-H322M lung it was 50.8% (inactive); in the experiment with HOP-62 NSCLC, 25.6% (inactive); in the experiment with NCI-H460 lung it was 12.7% (inactive); in the experiment on HOP-92 NSCLC, 69.3% (inactive). Moreover, the growth with NCI-H522 lung is 20.6% (inactive); in the experiment with A549/ATCC NSCLC, 29% (inactive); in the experiment on 786-0 renal, 35.5% (inactive); in the experiment on COLO 205 colon, -3.15% (active).

With `CN(C)CCCNC(=O)c1cncnc1Nc1ccc(OCc2cccc(F)c2)c(Cl)c1`, the growth in the experiment on NCI-H23 lung was 61.5% (inactive); in the experiment on NCI-H226 lung, 89% (inactive); in the experiment with NCI-H322M lung, 4.56% (active); in the experiment on HOP-62 NSCLC, -56% (active); with NCI-H460 lung, -75.1% (active); in the experiment with HOP-92 NSCLC, 24.6% (inactive). For the same compound, the growth in the experiment on NCI-H522 lung is -60.4% (active); in the experiment with A549/ATCC NSCLC, -58% (active); in the experiment on 786-0 renal, -78.7% (active); with COLO 205 colon, -71.3% (active).

As for `C=C(C)[C@@H]1CC[C@]2(COC(C)=O)CC[C@]3(C)[C@H](CC[C@@H]4[C@@]5(C)CCCN(C(C)=O)C(C)(C)[C@@H]5CC[C@]43C)[C@@H]12`, the growth is 89.2% (inactive) with NCI-H23 lung; 45.2% (inactive) in the experiment with NCI-H226 lung; 61.3% (inactive) with NCI-H322M lung; 82.6% (inactive) with HOP-62 NSCLC; 0.0182% (active) with NCI-H460 lung; 69.3% (inactive) with HOP-92 NSCLC. Also, the growth was 59.6% (inactive) in the experiment on NCI-H522 lung, 33.8% (inactive) with A549/ATCC NSCLC, 8.13% (active) in the experiment on 786-0 renal and -76.5% (active) in the experiment on COLO 205 colon.

In the case of `Cc1ccc(C=C2C(=O)NC(=O)NC2=O)cc1`, the growth with NCI-H23 lung was 102% (inactive); in the experiment on NCI-H226 lung it was 105% (inactive); with NCI-H322M lung, 110% (inactive); in the experiment with HOP-62 NSCLC, 92.1% (inactive); in the experiment on NCI-H460 lung, 108% (inactive); with HOP-92 NSCLC, 110% (inactive). In addition, the growth with NCI-H522 lung was 85.9% (inactive); in the experiment with A549/ATCC NSCLC, 87.8% (inactive); with 786-0 renal, 107% (inactive); in the experiment with COLO 205 colon, 98.3% (inactive).

`C=C(CNCCO)[C@@H]1CC[C@]2(CO)CC[C@]3(C)[C@H](CC[C@@H]4[C@@]5(C)CCC(N)C(C)(C)[C@@H]5CC[C@]43C)[C@@H]12` (some centres not stated): the growth in the experiment on NCI-H23 lung is 83.7% (inactive); in the experiment on NCI-H226 lung, 88% (inactive); with NCI-H322M lung, 80.2% (inactive); in the experiment with HOP-62 NSCLC, 71.4% (inactive); in the experiment with NCI-H460 lung it was -26.8% (active); in the experiment with HOP-92 NSCLC, 54.5% (inactive). For the same compound, the growth was 0.745% (active) in the experiment on NCI-H522 lung, 36.2% (inactive) in the experiment on A549/ATCC NSCLC, 11% (inactive) in the experiment with 786-0 renal and -74.7% (active) in the experiment with COLO 205 colon.

For `Cc1ccc(-c2csc(N(C(=O)N3CCN(c4cc5c(cc4F)c(=O)c(C(=O)O)cn5C4CC4)CC3)c3ccccc3)n2)cc1`, the growth is -0.349% (active) with NCI-H23 lung; 7.91% (active) with NCI-H226 lung; 4.96% (active) in the experiment on NCI-H322M lung; 4.78% (active) with HOP-62 NSCLC; 5.91% (active) with NCI-H460 lung; -18% (active) in the experiment with HOP-92 NSCLC. The growth was -0.464% (active) with NCI-H522 lung, 13.7% (inactive) in the experiment with A549/ATCC NSCLC, 4.6% (active) in the experiment with 786-0 renal and 8.13% (active) in the experiment on COLO 205 colon.

On to `O=C(/C=C/c1cccc(Cl)c1Cl)Nc1ncc(Cc2ccccc2Cl)s1`, for which the growth was 79.2% (inactive) in the experiment with NCI-H23 lung; 67.7% (inactive) in the experiment with NCI-H226 lung; 78.5% (inactive) in the experiment with NCI-H322M lung; 42.4% (inactive) with HOP-62 NSCLC; 33.9% (inactive) in the experiment on NCI-H460 lung; 61.6% (inactive) in the experiment with HOP-92 NSCLC. Moreover, the growth with NCI-H522 lung was 17.5% (inactive); in the experiment on A549/ATCC NSCLC, 58.2% (inactive); in the experiment on 786-0 renal, 68.7% (inactive); with COLO 205 colon it was 45.4% (inactive).

In the case of `CC1(C)CC[C@]23CC[C@]4(C)[C@H](CC[C@@H]5[C@@]6(C)C/C(=C/c7ccncc7)C(=O)C(C)(C)[C@@H]6CC[C@]54C)[C@H]2[C@H]1OC3`, the growth with NCI-H23 lung is 91.8% (inactive); in the experiment on NCI-H226 lung it was 90.9% (inactive); with NCI-H322M lung it was 90.9% (inactive); in the experiment on HOP-62 NSCLC it was 91% (inactive); with NCI-H460 lung it was 75.8% (inactive); in the experiment on HOP-92 NSCLC, 72.4% (inactive). Moreover, the growth in the experiment with NCI-H522 lung was 76.4% (inactive); in the experiment on A549/ATCC NSCLC, 76.5% (inactive); in the experiment on 786-0 renal it was 88.5% (inactive); in the experiment on COLO 205 colon, 68.5% (inactive).

In the case of `O=C(Nc1ccc(Cl)cc1)Oc1c(Cl)c(Cl)c(Cl)c(Cl)c1Cl`, the growth in the experiment with NCI-H226 lung is 89.6% (inactive); with NCI-H322M lung it was 95.2% (inactive); in the experiment with HOP-62 NSCLC, 85.6% (inactive); in the experiment with NCI-H460 lung, 101% (inactive); with HOP-92 NSCLC, 41% (inactive); with NCI-H522 lung, 83.2% (inactive). For the same compound, the growth in the experiment on A549/ATCC NSCLC was 93.3% (inactive); in the experiment on 786-0 renal, 94.7% (inactive); in the experiment on COLO 205 colon it was 105% (inactive).

On to `COc1ccc2c(c1)CCc1[nH]nc(-c3cc(OC)c(OC)c(OC)c3)c1-2`, for which the growth is 41% (inactive) in the experiment on NCI-H226 lung; 47% (inactive) with NCI-H322M lung; 12.9% (inactive) with HOP-62 NSCLC; 3.92% (active) with NCI-H460 lung; 32.8% (inactive) in the experiment with HOP-92 NSCLC; -22.3% (active) in the experiment on NCI-H522 lung. The growth with A549/ATCC NSCLC was 5.04% (active); with 786-0 renal it was 3.88% (active); in the experiment on COLO 205 colon, -64.6% (active).

For the compound `O=S(=O)(Nc1cc(Sc2cccc3cccnc23)c(O)c2ccccc12)c1ccccc1`, the growth in the experiment on NCI-H226 lung was 46.3% (inactive); in the experiment on NCI-H322M lung, 28.3% (inactive); in the experiment on HOP-62 NSCLC, 47.3% (inactive); in the experiment with NCI-H460 lung it was 3.5% (active); with HOP-92 NSCLC it was 33.1% (inactive); with NCI-H522 lung it was -37.3% (active). Besides, the growth in the experiment with A549/ATCC NSCLC was 15.7% (inactive); in the experiment with 786-0 renal, 36.6% (inactive); in the experiment with COLO 205 colon it was -47.6% (active).
